According to ChEMBL document CHEMBL4513216, “Probing the Open Global Health Chemical Diversity Library for Multistage-Active Starting Points for Next-Generation Antimalarials” (ACS Infect Dis, 2020):
Among all 69,000 compounds or so, about 8,600 (12%) showed an effect of 50% or more. The full list was thinned out, with strong results kept by preference.

These molecules were tested on Plasmodium berghei (assay: Screen against P. berghei liver stage (PbLuc), transformed with Luciferase, at 10uM). Details: tested at 10 uM.
Format: functional, HepG2
Molecule `CN(CCCc1cnn(C)c1)Cc1cc2n(n1)CCCNC2` has an INHIBITION of 49.4%.
`O=C(Nc1nc(-c2ccccc2)ns1)N1CC[C@H](O)C1` gave an INHIBITION of 9.79%.
In the case of `CCN1C[C@@H]2[C@@H](OC)CCN(S(=O)(=O)c3ccccc3)[C@@H]2C1`, the INHIBITION is reported as 17.6%.
`CN(Cc1cccs1)C1CCC[C@@H]2CN(C(=O)c3cnccn3)C[C@H]12` (stereo partly drawn) showed an INHIBITION of 37.9%.
Work on `COc1ccccc1N1CCN(C(=O)CSCC2CC2)C(C)C1` (stereo not drawn) yielded an INHIBITION of 51.2%.
`CCCN1CCCn2c(nc(CNC(=O)c3cnoc3C)cc2=O)C1` was tested, and the INHIBITION was 9.63%.
`O=C(O)c1cc(-c2ccncc2)cc(S(=O)(=O)N2CCCCCC2)c1` showed an INHIBITION of -8%.
`Cc1noc(C)c1CN1C[C@H](OCC(=O)N(C)C)[C@H]2COC[C@H]21` gave an INHIBITION of 15.3%.
Work on `Cc1cc(C)c2cc(CNCc3ccc(C)o3)c3nn(C)c(=O)n3c2c1` yielded an INHIBITION of 54.5%.
Molecule `c1ccc(-c2ncc3c(n2)C2(CCN(CC4CC4)C2)COC3)cc1` (stereo not drawn) has an INHIBITION of 66.2%.
With `CCN(C(=O)C1Cc2cc(Cl)ccc2O1)C1CC1` (stereo not drawn) the INHIBITION was 38.3%.
Molecule `CC(C)(CN1CCCC1)CN1CCC(Cn2cc(CCO)nn2)CC1` has an INHIBITION of -6.03%.
In the case of `COc1c(C2CCCN2CC(=O)Nc2nccs2)c(C)nn1C` (stereo not drawn), the INHIBITION is reported as -24.7%.
Work on `NCC1Cc2cc(Cl)cc(-c3cncc(C(=O)N4CCCCC4)n3)c2O1` (stereo not drawn) yielded an INHIBITION of 24.8%.
Work on `O=C(Nc1cnccn1)[C@H]1CC[C@@H]2[C@@H](CCN2Cc2ccccn2)O1` yielded an INHIBITION of -5.08%.
Molecule `CC(C)NC(=O)Cn1cc(OCc2ccc(F)cc2)c(=O)cc1CO` has an INHIBITION of 27.5%.
`Cc1cc(C(=O)NS(=O)(=O)Cc2ccon2)c(C)o1` showed an INHIBITION of 44.2%.
`CCNc1ncc(CN2C[C@@H](C(=O)O)[C@H](C3CC3)C2)cn1` showed an INHIBITION of 58.2%.
Molecule `CC(=O)Nc1ncc(S(=O)(=O)N2CCOCC2)s1` has an INHIBITION of 21.7%.
For `Cn1cc(CN2CCC[C@]3(C[C@H](Oc4ccccn4)CO3)C2)cn1`, the INHIBITION was 46.4%.
`Cn1nccc1C(=O)N1C[C@@H]2CN(S(C)(=O)=O)CCO[C@@H]2C1` was tested, and the INHIBITION was 40.5%.
With `Cc1ccc(NC2CCN(C(=O)c3cncnc3C)CC2)nn1` the INHIBITION was -17.22%.
`OCCN1CCCCC1C1OCCO1` (stereo not drawn) was tested, and the INHIBITION was -45.2%.
For `CCn1ccnc1CN1CCN(CC(O)c2cccc(F)c2)CC1` (stereo not drawn), the INHIBITION was -94.9%.
With `Cc1noc(NCc2cn(C)nc2-c2ccncc2)n1` the INHIBITION was 19.4%.
`CCOc1ccc(Cl)c(C(=O)N2CCN(c3cnccn3)CC2)n1` showed an INHIBITION of 52.7%.
For `Cn1cnnc1C1CCCN(C(=O)NCc2ccccc2)C1` (stereo not drawn), the INHIBITION was -33.7%.
For `c1cc(C2CCN(c3cncnc3)CC2)ccn1`, the INHIBITION was 39.6%.
`COc1ccc2cc(NC(=O)CCNc3ncccn3)cnc2c1` showed an INHIBITION of 41.5%.
`Cc1csc(NC(=O)C2CSCCC(=O)N2)n1` (stereo not drawn) was tested, and the INHIBITION was 24.5%.
For `O=C(C1CCCc2[nH]ncc21)N1CCCC2(C1)OCCO2` (stereo not drawn), the INHIBITION was 50.8%.
With `COc1c(C)cnc(CSc2nnc(N)s2)c1C` the INHIBITION was 28.6%.
`CC(C)COCCC(=O)NCCC(=O)N1CCN(c2ccccn2)CC1` showed an INHIBITION of 56.6%.
